# PubChem BioAssay AID504415 (Broad Institute, 2011)
# Measured potencies and affinities stand elsewhere. Records with an inconclusive call do not appear. The source made the active and inactive calls.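 How the source made its calls: active means compound lowering the signal whose fitted half-maximal concentration is at most ten times its top tested dose; inconclusive means flat curve with 30 to 70% loss, or poor fit; inactive means the rest.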
# Test: Mcl1-dependent cancer cell viability – HMC-1-8 cells, luminescence, dry powder, selectivity assay for A1 inhibitor project, dose response (AID 504415)
smiles,measurement,value
C/C1=C/C(=O)O[C@@H]2C[C@@H](CC[C@H](C)/C=C\CC1)O[C@@](O)(C1CSC(=O)N1)C2 (stereo partly specified),outcome,inactive
